# Measured values reported in the supplement of paper PMC8728848.
# This excerpt belongs to a sample that is enriched for the strongest signals.
# Legend:
# Assay in all cases: glycan array binding signal (z-score within array); higher = stronger binding
# Settings in all cases: glycan notation: IUPAC condensed, linker removed
# [1] = target: Fuc(a1-2)Gal(b1-3)GlcNAc(b1-3)[Neu5Ac(a2-6)Gal(b1-4)GlcNAc(b1-6)]Gal(b1-4)Glc
# Outline: (§1)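 Columns mapping to the same glycan were averaged after glycan names were converted to IUPAC-condensed notation. The data come from 3228 arrays in the Consortium for Functional Glycomics database, limited to those with an available protein sequence. Binding is reported as a within-array Z-score averaged across arrays of one protein sequence and across linkers.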
# [2] = target: Fuc(a1-2)Gal(b1-3)[Fuc(a1-4)]GlcNAc(b1-2)Man(a1-3)[Fuc(a1-2)Gal(b1-3)[Fuc(a1-4)]GlcNAc(b1-2)Man(a1-6)]Man(b1-4)GlcNAc(b1-4)[Fuc(a1-6)]GlcNAc(b1-4)[Fuc(a1-6)]GlcNAc
# Outline: as §1
# [3] = target: Fuc(a1-2)[Gal(a1-3)]Gal(b1-3)GlcNAc(b1-2)Man(a1-3)[Fuc(a1-2)[Gal(a1-3)]Gal(b1-3)GlcNAc(b1-2)Man(a1-6)]Man(b1-4)GlcNAc(b1-4)GlcNAc
# Outline: as §1
# [4] = target: Fuc(a1-2)[Gal(a1-3)]Gal(b1-4)GlcNAc
# Outline: as §1
# [5] = target: Fuc(a1-2)[Gal(a1-3)]Gal(b1-4)GlcNAc(b1-2)Man(a1-3)[Fuc(a1-2)[Gal(a1-3)]Gal(b1-4)GlcNAc(b1-2)Man(a1-6)]Man(b1-4)GlcNAc(b1-4)GlcNAc
# Outline: as §1
# [6] = target: Fuc(a1-2)[Gal(a1-3)]Gal(b1-4)GlcNAc(b1-3)GalNAc
# Outline: as §1
# [7] = target: Fuc(a1-2)[Gal(a1-3)]Gal(b1-4)[Fuc(a1-3)]GlcNAc
# Outline: as §1
# [8] = target: Fuc(a1-2)[GalNAc(a1-3)]Gal(b1-3)GalNAc(a1-3)[Fuc(a1-2)]Gal(b1-4)GlcNAc
# Outline: as §1
# [9] = target: Fuc(a1-2)[GalNAc(a1-3)]Gal(b1-3)GalNAc(b1-3)Gal(a1-4)Gal(b1-4)Glc
# Outline: as §1
# [10] = target: Fuc(a1-2)[GalNAc(a1-3)]Gal(b1-4)GlcNAc(b1-3)Gal(b1-4)GlcNAc(b1-3)Gal(b1-4)GlcNAc
# Outline: as §1
# [11] = target: Fuc(a1-2)[GalNAc(a1-3)]Gal(b1-4)GlcNAc(b1-6)GalNAc
# Outline: as §1
# [12] = target: Fuc(a1-3)[Gal(b1-4)]GlcNAc(b1-2)Man
# Outline: as §1
# [13] = target: Fuc(a1-3)[Gal3S(b1-4)]GlcNAc6S
# Outline: as §1
# [14] = target: Gal(a1-3)Gal(b1-4)Glc
# Outline: as §1
# [15] = target: Gal(a1-4)Gal(b1-4)Glc
# Outline: as §1
# [16] = target: Gal(b1-3)GlcNAc(a1-6)Gal(b1-4)GlcNAc
# Outline: as §1
# [17] = target: Gal(b1-3)GlcNAc(b1-2)Man(a1-3)[Gal(b1-3)GlcNAc(b1-2)Man(a1-6)]Man(b1-4)GlcNAc(b1-4)[Fuc(a1-6)]GlcNAc
# Outline: as §1
# [18] = target: Gal(b1-4)GlcNAc(b1-2)Man(a1-3)[Gal(b1-4)GlcNAc(b1-2)Man(a1-6)][GlcNAc(b1-4)]Man(b1-4)GlcNAc(b1-4)[Fuc(a1-6)]GlcNAc
# Outline: as §1
# [19] = target: Gal(b1-4)GlcNAc(b1-2)Man(a1-6)Man(b1-4)GlcNAc(b1-4)GlcNAc
# Outline: as §1
# [20] = target: Gal(b1-4)GlcNAc(b1-3)Gal(b1-4)GlcNAc
# Outline: as §1
# [21] = target: Gal(b1-4)GlcNAc(b1-3)Gal(b1-4)GlcNAc(b1-3)Gal(b1-4)GlcNAc(b1-2)Man(a1-3)[Gal(b1-4)GlcNAc(b1-3)Gal(b1-4)GlcNAc(b1-3)Gal(b1-4)GlcNAc(b1-2)Man(a1-6)]Man(b1-4)GlcNAc(b1-4)GlcNAc
# Outline: as §1
# [22] = target: Gal(b1-4)GlcNAc(b1-3)Gal(b1-4)GlcNAc(b1-3)Gal(b1-4)GlcNAc(b1-3)Gal(b1-4)GlcNAc(b1-3)Gal(b1-4)GlcNAc(b1-2)[Gal(b1-4)GlcNAc(b1-3)Gal(b1-4)GlcNAc(b1-3)Gal(b1-4)GlcNAc(b1-3)Gal(b1-4)GlcNAc(b1-3)Gal(b1-4)GlcNAc(b1-6)]Man(a1-6)[Gal(b1-4)GlcNAc(b1-3)Gal(b1-4)GlcNAc(b1-3)Gal(b1-4)GlcNAc(b1-3)Gal(b1-4)GlcNAc(b1-3)Gal(b1-4)GlcNAc(b1-2)Man(a1-3)]Man(b1-4)GlcNAc(b1-4)[Fuc(a1-6)]GlcNAc
# Outline: as §1
# [23] = target: Gal(b1-4)GlcNAc(b1-6)GalNAc
# Outline: as §1
# [24] = target: Gal3S4S(b1-4)GlcNAc
# Outline: as §1
# [25] = target: GalNAc(a1-3)GalNAc(b1-3)Gal(a1-4)Gal(b1-4)GlcNAc
# Outline: as §1
binder,measurement,setting,value
SJA (Sophora japonica) (protein) FLGLFNSGGYSSSYQIVAVEFDTYINEWDPKTRHIGIDINSINSTKTVTWGWENGEVAIVLISYKAATETLTVSLTYPSSQTSYILSAAVDLKSILPEWVRIGF,glycan array binding signal (z-score),[1],-0.155
same,glycan array binding signal (z-score),[2],-0.175
same,glycan array binding signal (z-score),[3],4.34
same,glycan array binding signal (z-score),[4],2.19
same,glycan array binding signal (z-score),[5],4.98
same,glycan array binding signal (z-score),[6],0.012
same,glycan array binding signal (z-score),[7],6.46
same,glycan array binding signal (z-score),[8],-0.406
same,glycan array binding signal (z-score),[9],-0.202
same,glycan array binding signal (z-score),[10],0.248
same,glycan array binding signal (z-score),[11],-0.199
same,glycan array binding signal (z-score),[12],-0.248
same,glycan array binding signal (z-score),[13],-0.061
same,glycan array binding signal (z-score),[14],-0.143
same,glycan array binding signal (z-score),[15],-0.134
same,glycan array binding signal (z-score),[16],-0.076
same,glycan array binding signal (z-score),[17],-0.007
same,glycan array binding signal (z-score),[18],-0.337
same,glycan array binding signal (z-score),[19],-0.334
same,glycan array binding signal (z-score),[20],-0.148
same,glycan array binding signal (z-score),[21],2.39
same,glycan array binding signal (z-score),[22],2.24
same,glycan array binding signal (z-score),[23],-0.118
same,glycan array binding signal (z-score),[24],-0.23
same,glycan array binding signal (z-score),[25],-0.341
